In PubChem BioAssay (Tox21):
Inconclusive results are not listed. Active and inactive are the calls of the source. Unless noted, calls come from the whole dose curve; as a rule, active = well fitted curve in the direction sought with a large enough effect in the repeat runs; inconclusive = weak or mixed curves; inactive = no such curve, though single readings can be large; an effect the other way counts as inactive or inconclusive.

What was measured:
[1] = target: Peroxisome proliferator-activated receptor delta (Homo sapiens) (UniProt Q03181); test: qHTS assay to identify small molecule agonists of the peroxisome proliferator-activated receptor delta (PPARd) signaling pathway (AID 743212; calls by dose curve)
Peroxisome proliferator-activated receptor delta (Homo sapiens), sequence (Q03181 whole entry, looked up): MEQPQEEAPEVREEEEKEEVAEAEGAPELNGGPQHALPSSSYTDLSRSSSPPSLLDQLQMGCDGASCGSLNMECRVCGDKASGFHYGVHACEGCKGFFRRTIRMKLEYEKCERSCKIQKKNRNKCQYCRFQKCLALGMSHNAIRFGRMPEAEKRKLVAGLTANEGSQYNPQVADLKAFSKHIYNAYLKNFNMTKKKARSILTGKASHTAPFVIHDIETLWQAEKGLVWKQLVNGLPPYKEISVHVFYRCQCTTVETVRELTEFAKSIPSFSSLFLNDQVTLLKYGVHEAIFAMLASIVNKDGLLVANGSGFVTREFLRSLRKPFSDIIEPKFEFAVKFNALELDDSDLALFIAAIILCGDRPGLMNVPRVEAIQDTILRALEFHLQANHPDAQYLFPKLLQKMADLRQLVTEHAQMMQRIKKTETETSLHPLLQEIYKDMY
In short: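 HEK293H UAS-bla reporter cells, human PPARd system; compounds delivered in DMSO after 5 h plating, then at 37 C. Beta-lactamase FRET read, 2 h RT substrate step.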

[2] = qHTS assay to identify small molecule antagonists of the peroxisome proliferator-activated receptor delta (PPARd) signaling pathway - cell viability counter screen (AID 743213); note: nearly all actives have a fitted effect of over 50% in size
In short: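 HEK293H cells with the PPARd UAS-bla reporter, co-treated 17 h at 37 C with compounds and L165041 (300 nM final), were lysed with CellTiter-Glo. Luminescence indicated viable cell content.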

[3] = target: Bile acid receptor (Homo sapiens) (UniProt Q96RI1); test: qHTS assay to identify small molecule antagonists of the farnesoid-X-receptor (FXR) signaling pathway (AID 743217; active = well fitted inhibition curve with a large enough effect in the signal ratio in the repeat runs, not every such curve was filed as active; the % refers to the signal ratio)
Bile acid receptor (Homo sapiens), sequence (Q96RI1 whole entry, looked up): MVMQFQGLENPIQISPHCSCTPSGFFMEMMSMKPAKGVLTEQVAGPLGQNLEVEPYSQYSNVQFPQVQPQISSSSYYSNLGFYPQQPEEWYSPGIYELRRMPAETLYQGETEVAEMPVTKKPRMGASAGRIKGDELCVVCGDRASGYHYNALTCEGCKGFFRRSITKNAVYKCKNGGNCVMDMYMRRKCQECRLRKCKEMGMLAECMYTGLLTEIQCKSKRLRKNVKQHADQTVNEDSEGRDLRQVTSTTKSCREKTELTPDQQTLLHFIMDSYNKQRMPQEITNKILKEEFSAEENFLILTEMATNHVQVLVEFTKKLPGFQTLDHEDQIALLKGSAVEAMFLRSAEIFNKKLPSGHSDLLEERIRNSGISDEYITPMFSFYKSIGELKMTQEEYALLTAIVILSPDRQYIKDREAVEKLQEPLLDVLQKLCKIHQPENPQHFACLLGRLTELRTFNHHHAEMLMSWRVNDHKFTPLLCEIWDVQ
In short: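 FXR-UAS-bla HEK 293T cells (beta-lactamase reporter) given compound plus chenodeoxycholic acid (50 uM final), 16 h at 37C. LiveBLAzer B/G FRET substrate added for 2 h at room temperature; fluorescence read.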

[4] = qHTS assay to identify small molecule antagonists of the farnesoid-X-receptor (FXR) signaling pathway - cell viability counter screen (AID 743221; active = well fitted cell-killing curve with a large enough effect in the repeat runs, not every such curve was filed as active; note: nearly all actives have a fitted effect of over 50% in size)
In short: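 Quantitative HTS of the Tox21 10K library run in parallel with the beta-lactamase reporter read. HEK 293T cells carrying a UAS-driven bla reporter got compound and 50 uM CDCA (final) for 16 h; ATP-based luminescence followed.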

[5] = qHTS assay to identify small molecule antagonists of the vitamin D receptor (VDR) signaling pathway - cell viability counter screen (AID 743225); note: nearly all actives have a fitted effect of over 50% in size
In short: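 Cells (VDR-UAS-bla HEK 293T) are plated, rested 4 h at 37C, dosed with compound and 3 nM final 1-alpha,25-dihydroxy vitamin D3, and incubated 16 h. Viability is taken from CellTiter-Glo luminescence in the reporter wells.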

[6] = qHTS assay to identify small molecule agonists of the NFkB signaling pathway (AID 1159509; active = well fitted curve in the direction sought with a large enough effect in the signal ratio in the repeat runs, not every such curve was filed as active; the % refers to the signal ratio; note: series mostly up to about 61 µM)
In short: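 NFkB-bla ME-180 cells with a beta-lactamase reporter under an NF-kB response element were plated overnight, treated with compounds in DMSO for 5 hr at 37 C, then loaded with FRET substrate for 1.5 hr at room temperature.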

[7] = qHTS assay to identify small molecule agonists of the NFkB signaling pathway - cell viability counter screen (AID 1159515; calls by dose curve; note: series mostly up to about 61 µM; nearly all actives have a fitted effect of over 55% in size)
In short: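 NFkB-bla ME-180 cells, 2,000/well, plated overnight at 37 C; compound added for 5 hr at 37 C. Viability read in the same wells as the bla reporter, by CellTiter-Glo luminescence after 30 min at room temperature.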

[8] = qHTS assay to identify small molecule agonists of the endoplasmic reticulum stress response signaling pathway (AID 1159516; active = well fitted activation curve with a large enough effect in the signal ratio in the repeat runs, not every such curve was filed as active; the % refers to the signal ratio)
In short: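 CellSensor ESRE-bla HeLa cells, 1,500 per well, plated overnight, then exposed to compounds for 5 hr at 37 C. Beta-lactamase reporter read with LiveBLAzer B/G FRET substrate after 2 hr at room temperature, 405 nm excitation, 460 and 530 nm emission.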

[9] = qHTS assay to identify small molecule agonists of the endoplasmic reticulum stress response signaling pathway - cell viability counter screen (AID 1159517; calls by dose curve;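 note: HeLa cells carrying an ER stress response element beta-lactamase reporter; series mostly up to about 61 µM; nearly all actives have a fitted effect of over 50% in size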)
In short: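 Cells, HeLa ESRE-bla; density, 1,500/well; dosing, 5 hr at 37 C, 5% CO2; readout, CellTiter-Glo luminescence after 30 min RT.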

[10] = qHTS assay to identify small molecule antagonists of the retinoid-related orphan receptor gamma (ROR-gamma) signaling pathway - cell viability counter screen (AID 1159520); note: nearly all actives have a fitted effect of over 50% in size; note: potency is the fitted concentration of half-maximal effect
In short: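 Cytotoxicity was read from cellular ATP (CellTiter-Glo luminescence) after 16 hr at 37 C with 1 uM doxycycline induction. The inducer was added 2 hr after compound transfer to Tet-on ROR gamma CHO cells.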

[11] = target: Nuclear receptor ROR-gamma (Homo sapiens) (UniProt P51449); test: qHTS assay to identify small molecule antagonists of the retinoid-related orphan receptor gamma (ROR-gamma) signaling pathway (AID 1159521; note: nearly all actives have a fitted effect of over 50% in size; note: potency is the fitted concentration of half-maximal effect)
In short: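 RORγ antagonism is scored from reduced reporter luminescence in Tet-on CHO cells. Induction used 1 uM final doxycycline hyclate for 16 h at 37 C, following a 2 h compound exposure.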

[12] = qHTS assay to identify small molecule agonists of the AP-1 signaling pathway - cell viability counter screen (AID 1159525; calls by dose curve; note: nearly all actives have a fitted effect of over 55% in size)
In short: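 Luminescent ATP readout (Cell Titer Glo, 30 min RT), normalised to DMSO and tetra n-octyl ammonium bromide controls. Cells were ME-180 AP-1-bla in 0.5% dialyzed FBS Opti-MEM, with a 5 h, 37 °C compound exposure.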

[13] = qHTS assay to identify small molecule agonists of the AP-1 signaling pathway (AID 1159526; calls by dose curve)
[14] = target: Peroxisome proliferator-activated receptor delta (Homo sapiens) (UniProt Q03181); test: qHTS assay to identify small molecule antagonists of the peroxisome proliferator-activated receptor delta (PPARd) signaling pathway (AID 743215; active = well fitted inhibition curve with a large enough effect in the signal ratio in the repeat runs, not every such curve was filed as active; the % refers to the signal ratio;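 note: cells stimulated with agonist L165041 at 300 nM final during compound exposure; series mostly up to about 62 µM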)
In short: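 PPARd-bla HEK293H cells (UAS-bla reporter) preincubated 5 h, then given compound plus 300 nM final L165041 agonist for 17 h at 37 C. Beta-lactamase activity read by LiveBLAzer B/G FRET substrate fluorescence after 2 h at room temperature.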

[15] = qHTS assay to identify small molecule agonists of the farnesoid-X-receptor (FXR) signaling pathway - cell viability counter screen (AID 743218); note: nearly all actives have a fitted effect of over 45% in size
In short: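 FXR-UAS-bla HEK 293T cells exposed to compounds for 16 h at 37C. Cytotoxicity read in the same wells by CellTiter-Glo luminescence after 30 min at room temperature, following the beta-lactamase FRET read.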

[16] = target: Vitamin D3 receptor (Homo sapiens) (UniProt P11473); test: qHTS assay to identify small molecule antagonists of the vitamin D receptor (VDR) signaling pathway (AID 743223; active = well fitted inhibition curve with a large enough effect in the signal ratio in the repeat runs, not every such curve was filed as active; the % refers to the signal ratio)
Vitamin D3 receptor (Homo sapiens), sequence (P11473 whole entry, looked up): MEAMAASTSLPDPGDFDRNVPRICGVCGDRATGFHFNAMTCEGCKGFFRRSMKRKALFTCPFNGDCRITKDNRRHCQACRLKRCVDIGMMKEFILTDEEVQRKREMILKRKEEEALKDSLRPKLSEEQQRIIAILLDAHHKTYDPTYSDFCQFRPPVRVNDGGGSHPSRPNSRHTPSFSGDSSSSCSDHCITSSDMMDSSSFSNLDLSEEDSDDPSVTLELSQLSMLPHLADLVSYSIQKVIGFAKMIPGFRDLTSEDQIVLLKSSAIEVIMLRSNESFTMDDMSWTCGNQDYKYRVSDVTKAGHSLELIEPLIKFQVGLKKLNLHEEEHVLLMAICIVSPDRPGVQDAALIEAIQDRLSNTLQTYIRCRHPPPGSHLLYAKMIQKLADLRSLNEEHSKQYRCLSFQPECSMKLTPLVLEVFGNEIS
In short: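 Fluorescence from LiveBLAzer B/G FRET substrate, read after 2 h at room temperature, reflects beta-lactamase reporter activity in VDR-bla cells treated 16 h at 37C with compounds and agonist 1alpha,25-dihydroxyvitamin D3 (3 nM final).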

[17] = qHTS assay to identify small molecule agonists of the peroxisome proliferator-activated receptor delta (PPARd) signaling pathway - cell viability counter screen (AID 743211); note: nearly all actives have a fitted effect of over 55% in size
In short: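 Viability of GeneBLAzer PPARd UAS-bla HEK293H cells was assessed after 17 h compound incubation at 37C, using CellTiter-Glo reagent added after the reporter read and luminescence recorded 30 min later.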

[18] = target: Vitamin D3 receptor (Homo sapiens) (UniProt P11473); test: qHTS assay to identify small molecule agonists of the vitamin D receptor (VDR) signaling pathway (AID 743222; calls by dose curve)
In short: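 VDR-bla cells plated 4 h at 37 C, then exposed to compounds for 16 h at 37 C. Beta-lactamase reporter activity measured by fluorescence after 2 h room-temperature loading with LiveBLAzer B/G FRET substrate.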

[19] = qHTS assay to identify small molecule agonists of the vitamin D receptor (VDR) signaling pathway - cell viability counter screen (AID 743224); note: nearly all actives have a fitted effect of over 50% in size; note: potency is the fitted concentration of half-maximal effect
In short: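 VDR-bla cells, 4 h after plating, exposed to compounds for 16 h at 37C; viability then read in the same wells as CellTiter-Glo luminescence after 30 min at room temperature, following the bla FRET read.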

[20] = target: Bile acid receptor (Homo sapiens) (UniProt Q96RI1); test: qHTS assay to identify small molecule agonists of the farnesoid-X-receptor (FXR) signaling pathway (AID 743220; active = well fitted activation curve with a large enough effect in the signal ratio in the repeat runs, not every such curve was filed as active; the % refers to the signal ratio)
In short: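 Beta-lactamase reporter under UAS control in GeneBLAzer FXR HEK 293T cells (5000/well) measured with LiveBLAzer FRET substrate after 2 h at room temperature. Compound exposure lasted 16 h at 37C.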

Measured: Potency

Cc1nnc2n1-c1sc(CCC(=O)N3CCOCC3)cc1C(c1ccccc1Cl)=NC2
not listed: [14] | [15] | [16] | [17] | [18] | [19] | [20]
inactive: all other assays above

Nc1cc(Cl)ccc1O
not listed: [2] | [3] | [13] | [17] | [18] | [19] | [20]
inactive: all other assays above

CCC(=O)C(CCN(C)C)(c1ccccc1)c1ccccc1
not listed: [3] | [13] | [20]
inactive: all other assays above

CC(C1CC1)C(O)(Cn1cncn1)c1ccc(Cl)cc1 (stereo not drawn)
not listed: [3] | [15] | [16] | [17] | [20]
inactive: all other assays above

COc1cccc2c1cc([N+](=O)[O-])c1c(C(=O)O)cc3c(c12)OCO3
active: [19] 15.5 µM | [10] 43.3 µM | [11] 15.4 µM
inactive: [17] | [15] | [6] | [7] | [8] | [9] | [12]

COC(=O)C1=CCCN(C)C1
not listed: [13] | [15] | [17]
inactive: all other assays above

O=C1OC(c2ccc(O)c(S(=O)(=O)O)c2)(c2ccc(O)c(S(=O)(=O)O)c2)c2c(Br)c(Br)c(Br)c(Br)c21
not listed: [3] | [13] | [16]
inactive: all other assays above

Nc1n[nH]c(N)n1
active: [11] 15.6 µM
not listed: [13] | [19]
inactive: all other assays above

c1cc[c]([Hg][c]2ccccc2)cc1
active: [19] 49 µM | [10] 27.3 µM | [11] 19.3 µM
not listed: [3] | [13] | [14] | [15] | [16] | [17] | [20]
inactive: all other assays above

CCOP(=S)(OCC)SCSc1ccc(Cl)cc1
not listed: [1] | [16] | [17]
inactive: all other assays above

O=[N+]([O-])c1cccc2c([N+](=O)[O-])cccc12
not listed: [3] | [15] | [16] | [17] | [18] | [20]
inactive: all other assays above

CCN(CC)C(=O)[C@@H]1C=C2c3cccc4[nH]cc(c34)C[C@H]2N(C)C1
not listed: [2] | [3] | [16] | [17] | [18]
inactive: all other assays above

ClCC(Cl)Cl
not listed: [3] | [5] | [16] | [17] | [20]
inactive: all other assays above

CCOP(=S)(Oc1cnc(C(C)(C)C)nc1)OC(C)C (stereo not drawn)
not listed: [2] | [3] | [13] | [17] | [19] | [20]
inactive: all other assays above

CCOP(=S)(OCC)SCSP(=S)(OCC)OCC
not listed: [3] | [13] | [16] | [20]
inactive: all other assays above

CCOC(=O)N(C)C(=O)CSP(=S)(OCC)OCC
not listed: [3] | [5] | [14] | [16] | [17]
inactive: all other assays above

COc1ccc2c(c1OC)CN1CCc3cc4c(cc3C1C2)OCO4 (stereo not drawn)
not listed: [1] | [3] | [5] | [14] | [17] | [20]
inactive: all other assays above
